A short description of experiment [1]: qHTS assay to identify small molecule antagonists of the glucocorticoid receptor (GR) signaling pathway - cell viability counter screen (AID 720693; note: nearly all actives have a fitted effect of over 55% in size; note: potency is the fitted concentration of half-maximal effect). (In qHTS, concentration-response curves come from the screen itself.)
A short description of experiment [2]: qHTS assay for identifying genotoxic compounds that show differential cytotoxicity against isogenic chicken DT40 cell lines with known DNA damage response pathways - wild type cell line (AID 743012). Note: nearly all actives have a fitted effect of over 60% in size. Note: potency is the fitted concentration of half-maximal effect. The method in brief:
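Cytotoxicity in repair-proficient parental chicken DT40 cells serves as the comparator for Rad54/Ku70- and Rev3-deficient lines. Cells were exposed to compounds for 40 h at 37 C/5% CO2, and ATP-based luminescence (CellTiter-Glo) measured viability.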

Experiment [3] in a line: qHTS assay for identifying genotoxic compounds that show differential cytotoxicity against isogenic chicken DT40 cell lines with known DNA damage response pathways - Rev3 mutant cell line (AID 743014). Note: nearly all actives have a fitted effect of over 55% in size. Note: potency is the fitted concentration of half-maximal effect.
Experiment [4] is described as follows: qHTS assay for identifying genotoxic compounds that show differential cytotoxicity against isogenic chicken DT40 cell lines with known DNA damage response pathways - Rad54/Ku70 mutant cell line (AID 743015). Note: nearly all actives have a fitted effect of over 60% in size. Note: potency is the fitted concentration of half-maximal effect.
A short description of experiment [5]: qHTS assay to identify small molecule antagonists of the androgen receptor (AR) signaling pathway - cell viability counter screen (AID 743033; note: nearly all actives have a fitted effect of over 45% in size; note: potency is the fitted concentration of half-maximal effect).
Experiment [6] can be described thus: qHTS assay to identify small molecule antagonists of the androgen receptor (AR) signaling pathway using the MDA cell line - cell viability counter screen (AID 743041; note: nearly all actives have a fitted effect of over 45% in size; note: potency is the fitted concentration of half-maximal effect). The method in brief: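 Cytotoxicity counter screen: MDA-kb2 AR-luc cells, compound + R1881, 16 h, 37C, 0% CO2; CellTiter-Fluor added at 15.5 h, fluorescence read after 30 min.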
In experiment [7] the target is Androgen receptor (Homo sapiens) (UniProt P10275). The experiment can be described thus: qHTS assay to identify small molecule agonists of the androgen receptor (AR) signaling pathway using the MDA cell line (AID 743040; note: nearly all actives have a fitted effect of over 20% in size). The method in brief:
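Luciferase read-out, ONE-Glo, 30 min RT. Cells: MDA-kb2 AR-luc, MMTV promoter with AR and GR response elements. Compound exposure 16 h, 37C, 0% CO2, after 5 h pre-incubation. qHTS agonist mode.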

For experiment [8] the target is unchanged. Nature of the experiment: qHTS assay to identify small molecule antagonists of the androgen receptor (AR) signaling pathway using the MDA cell line (AID 743042; note: nearly all actives have a fitted effect of over 55% in size; note: potency is the fitted concentration of half-maximal effect). A digest of the protocol: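 MDA-kb2 breast carcinoma cells carrying MMTV-luciferase (AR/GR responsive) were co-treated with compounds and the agonist R1881 for 16 h at 37C. Inhibition read as ONE-Glo luminescence; CellTiter-Fluor fluorescence measured in parallel for cytotoxicity.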

For experiment [9] the target is unchanged. The experiment can be described thus: qHTS assay to identify small molecule agonists of the androgen receptor (AR) signaling pathway (AID 743036; active = well fitted activation curve with a large enough effect in the signal ratio in the repeat runs, with a control signal flat, not every such curve was filed as active; the % refers to the signal ratio). A digest of the protocol: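 AR-UAS-bla HEK293 cells, plated 4 h before dosing, were treated with compound for 16 h at 37C. beta-Lactamase reporter read after 2 h with LiveBLAzer B/G FRET substrate at room temperature.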

The target is the same in experiment [10]. Nature of the experiment: qHTS assay to identify small molecule antagonists of the androgen receptor (AR) signaling pathway (AID 743035; active = well fitted inhibition curve with a large enough effect in the signal ratio in the repeat runs, not every such curve was filed as active; the % refers to the signal ratio). The method in brief:
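Steps: seed AR-UAS-bla GripTite HEK293 cells, incubate 4 h at 37C; pin in test compound, then add agonist R1881; incubate 16 h at 37C; add LiveBLAzer B/G FRET substrate, 2 h at room temperature; read fluorescence.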

The values below come from PubChem BioAssay (Tox21).

Values joined by “and” are separate entries in the source; they are usually repeats but may differ in a detail not shown here. Equal entries are not always repeated. Inconclusive results are not listed. Active and inactive are the calls of the source. Unless noted, calls come from the whole dose curve; as a rule, active = well fitted curve in the direction sought with a large enough effect in the repeat runs; inconclusive = weak or mixed curves; inactive = no such curve, though single readings can be large; an effect the other way counts as inactive or inconclusive.

Sequence of Androgen receptor (Homo sapiens) (P10275 whole entry, looked up): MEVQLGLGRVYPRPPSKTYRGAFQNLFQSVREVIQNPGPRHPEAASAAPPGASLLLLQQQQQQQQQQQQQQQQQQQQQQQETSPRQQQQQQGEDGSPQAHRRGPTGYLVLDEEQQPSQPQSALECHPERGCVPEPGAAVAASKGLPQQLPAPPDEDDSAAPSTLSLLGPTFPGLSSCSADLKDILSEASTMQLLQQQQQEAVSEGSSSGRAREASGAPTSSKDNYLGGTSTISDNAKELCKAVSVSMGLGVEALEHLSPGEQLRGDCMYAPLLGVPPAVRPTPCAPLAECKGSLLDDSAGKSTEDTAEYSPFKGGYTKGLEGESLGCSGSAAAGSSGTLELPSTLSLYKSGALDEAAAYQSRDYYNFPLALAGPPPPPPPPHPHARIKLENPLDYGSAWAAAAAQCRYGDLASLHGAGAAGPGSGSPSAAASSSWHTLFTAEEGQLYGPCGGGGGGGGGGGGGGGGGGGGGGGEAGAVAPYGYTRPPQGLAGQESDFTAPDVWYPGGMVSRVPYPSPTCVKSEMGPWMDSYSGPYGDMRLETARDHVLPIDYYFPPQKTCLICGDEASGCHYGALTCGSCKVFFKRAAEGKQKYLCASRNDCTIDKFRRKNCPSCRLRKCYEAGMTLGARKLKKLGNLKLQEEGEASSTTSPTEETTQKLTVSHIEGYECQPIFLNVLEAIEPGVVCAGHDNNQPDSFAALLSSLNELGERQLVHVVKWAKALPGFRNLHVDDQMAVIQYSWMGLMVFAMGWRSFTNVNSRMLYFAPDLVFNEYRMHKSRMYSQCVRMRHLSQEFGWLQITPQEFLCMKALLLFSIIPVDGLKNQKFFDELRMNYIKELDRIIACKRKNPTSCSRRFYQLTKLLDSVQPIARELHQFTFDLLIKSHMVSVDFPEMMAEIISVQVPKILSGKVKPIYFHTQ

As for `Cc1cccc2n[nH]nc12`, the Potency result in [1], in experiment [2], in experiment [3], in [4], in experiment [5] and in experiment [6] was “inactive” in each case.
With `COc1cc(C(=S)N2CCOCC2)ccc1O`, the Potency entry in experiment [1], in experiment [2], in experiment [3], in experiment [4], in experiment [5] and in [6] was “inactive” throughout. For the same molecule, the Potency entry in experiment [8] was “inactive”. For the same molecule, the molecule was classed as inactive in [7].
On to `CCC(C)(C)C(=O)O[C@H]1C[C@@H](C)C=C2C=C[C@H](C)[C@H](CC[C@@H]3C[C@@H](O)CC(=O)O3)[C@H]21`, for which the Potency result in experiment [1], in experiment [5] and in [6] was “inactive” throughout. Moreover, the Potency in experiment [2] is 2.17 µM (active); in experiment [3], 154 nM (active); in experiment [4] it was 1.09 µM (active).
For `O=C(OCc1ccccc1)c1ccc(O)cc1`, the Potency result in experiment [1], in [2], in [3], in experiment [5] and in experiment [6] was “inactive” each time. The Potency in experiment [4] was 61.1 µM (active).
In the case of `C/C=C/c1ccc(OCC)c(O)c1`, the Potency entry in experiment [1], in experiment [2], in experiment [3], in experiment [4], in experiment [5] and in [6] was “inactive” each time.
In the case of `CC(C(O)c1ccc(O)cc1)N1CCC(Cc2ccccc2)CC1` (stereo unspecified), the Potency entry in experiment [1] and in experiment [5] was “inactive” throughout. For the same molecule, the Potency was 2.11 µM (active) in experiment [2], 335 nM (active) in [3] and 0.668 µM (active) in experiment [4].
For `CCCCCCCCCCCCCC[P+](CCCC)(CCCC)CCCC`, the Potency in experiment [1] was 9.72 µM (active) and 4.9 µM (active); in [2] it was 192 nM (active) and 86.3 nM (active); in experiment [3], 85.8 nM (active) and 61.1 nM (active); in experiment [4], 76.5 nM (active) and 54.5 nM (active); in [5], 866 nM (active) and 977 nM (active); in [6], 21.6 µM (active) and 6.11 µM (active). In [8], the Potency is 2.16 µM (active) and 1.54 µM (active). For the same molecule, in experiment [7], the result was inactive.
As for `CCCOC(=O)c1cc(O)c(O)c(O)c1`, the Potency result in experiment [1], in [5] and in experiment [6] was “inactive” in each case. The Potency in [2] was 13.3 µM (active) and 43.1 µM (active) and 43.3 µM (active); in experiment [3], 15 µM (active) and 27.2 µM (active) and 30.6 µM (active); in experiment [4], 13.3 µM (active) and 27.2 µM (active) and 27.3 µM (active).
As to `C=CS(=O)(=O)O`, the Potency result in experiment [1], in experiment [2], in experiment [3], in [4], in [5] and in experiment [6] was “inactive” each time.
In the case of `CC(C)CCCCCCc1ccc(O)cc1`, the Potency in [1] was 25 µM (active); in [2] it was 21.1 µM (active) and 62.2 µM (active) and 27.3 µM (active); in experiment [3], 11.9 µM (active) and 17.5 µM (active) and 30.6 µM (active); in experiment [4], 21.1 µM (active) and 62.2 µM (active) and 27.3 µM (active). The Potency result in [5] and in experiment [6] was “inactive” each time.
On to `CCc1ccc(C(c2ccc(CC)cc2)C(Cl)Cl)cc1`, for which the Potency entry in experiment [1], in experiment [2], in experiment [3], in experiment [4], in experiment [5] and in experiment [9] was “inactive” each time. The Potency entry in experiment [6] and in experiment [8] was “inactive” in each case. Besides, the molecule was classed as inactive in [7].
As for `OCC(CO)N[C@H]1C[C@](O)(CO)[C@@H](O)[C@H](O)[C@H]1O`, the Potency result in experiment [1], in [2], in experiment [3], in experiment [4], in experiment [5] and in [10] was “inactive” each time. For the same molecule, the Potency result in experiment [9], in experiment [6] and in experiment [8] was “inactive” each time. In addition, the molecule was called inactive in experiment [7].
For `c1ccc2c(c1)CCCC2C1=NCCN1` (stereo unspecified), the Potency entry in experiment [1], in [2], in experiment [3], in experiment [4], in experiment [5] and in [6] was “inactive” each time.
`Cc1cc(C2(c3cc(C)c(O)cc3C)OS(=O)(=O)c3ccccc32)c(C)cc1O`: the Potency entry in [1], in experiment [2], in experiment [3], in experiment [4] and in experiment [5] was “inactive” each time. The Potency in experiment [6] was 30.6 µM (active).
In the case of `CC1COC(=O)O1` (stereo unspecified), the Potency entry in experiment [1], in [2], in experiment [3], in experiment [4], in experiment [5] and in experiment [10] was “inactive” throughout. Further, the Potency entry in experiment [9], in [6] and in [8] was “inactive” throughout. Further, the result in [7] was inactive.
For `CC1COc2c(N3CCN(C)CC3)c(F)cc3c(=O)c(C(=O)O)cn1c23` (stereo unspecified), the Potency entry in [1], in [2], in [3], in experiment [4], in experiment [5] and in experiment [6] was “inactive” in each case.
Take `CCCN[C@H]1CCc2nc(N)sc2C1`: the Potency entry in experiment [1], in experiment [2], in experiment [3], in [4], in [5] and in experiment [6] was “inactive” each time.
As to `CCOc1ccccc1C(N)=O`, the Potency result in experiment [1], in [2], in [3], in experiment [4], in experiment [5] and in experiment [10] was “inactive” throughout. Besides, the Potency result in [9], in experiment [6] and in experiment [8] was “inactive” throughout. For the same molecule, in [7], the call was inactive.
As for `Oc1ccc(Cl)cc1Cc1cc(Cl)ccc1O`, the Potency is 39.6 µM (active) and 34.7 µM (active) in experiment [1]; 23.7 µM (active) and 39.3 µM (active) and 21.7 µM (active) in experiment [2]; 16.8 µM (active) and 31.2 µM (active) and 10.9 µM (active) in experiment [3]; 16.8 µM (active) and 31.2 µM (active) and 12.2 µM (active) in experiment [4]; 19.8 µM (active) and 11 µM (active) in [5]; 27.8 µM (active) and 38.6 µM (active) in experiment [8]. Also, the Potency result in experiment [9] and in [6] was “inactive” each time. For the same molecule, in experiment [7], the molecule was classed as inactive.
For the molecule `Clc1ccc2c(c1)C(N1CCNCC1)=Nc1ccccc1O2`, the Potency entry in [1], in experiment [5] and in experiment [6] was “inactive” in each case. Further, the Potency in [2] is 26.6 µM (active) and 7.7 µM (active); in experiment [3], 29.8 µM (active) and 9.69 µM (active); in experiment [4] it was 26.6 µM (active) and 10.9 µM (active).
